Reference: PubChem BioAssay (NCI)
Compounds without any hit were thinned out: in the full panel of roughly 83,000, 20% have a hit.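 Note: values are percent growth. 100 is the growth of untreated cells, values between 100 and 0 indicate rising inhibition; between -100 and 0 indicates cell death.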 A number with no mark means an inactive call. The source made the active and inactive calls. How the source made its calls: active means growth percent below 10; inactive means the rest.

Legend:
Test in all cases: NCI-60 one-dose screen, 48 h (100 = growth as untreated, 0 = no growth, -100 = all killed)
NCI-H23 lung = details: 10 µM unless noted
NCI-H226 lung = details: 10 µM unless noted
NCI-H322M lung = details: 10 µM unless noted
HOP-62 NSCLC = details: 10 µM unless noted
NCI-H460 lung = details: 10 µM unless noted
HOP-92 NSCLC = details: 10 µM
NCI-H522 lung = details: 10 µM unless noted
A549/ATCC NSCLC = details: 10 µM unless noted
786-0 renal = details: 10 µM unless noted
COLO 205 colon = details: 10 µM unless noted

| SMILES | growth (NCI-H23 lung) | growth (NCI-H226 lung) | growth (NCI-H322M lung) | growth (HOP-62 NSCLC) | growth (NCI-H460 lung) | growth (HOP-92 NSCLC) | growth (NCI-H522 lung) | growth (A549/ATCC NSCLC) | growth (786-0 renal) | growth (COLO 205 colon) |
| --- | --- | --- | --- | --- | --- | --- | --- | --- | --- | --- |
| O=C(CSc1nnc(-c2ccc(Cl)cc2)n1-c1ccccc1)Nc1ccc(Br)cc1 | 35.9% | -27.7% (active) | 0.91% (active) | -11.9% (active) | 5.77% (active) | -37.7% (active) | 12.1% | 4.69% (active) | -83% (active) | 51.9% |
| COc1ccc2c(c1)Oc1nc(N)c(C#N)c(N)c1C2Sc1ccc(C)cc1 (stereo not given) | -19.3% (active) | -1.63% (active) | 51.9% | 100% | -37.6% (active) | -35.9% (active) | -51.5% (active) | 75.6% | -80.7% (active) | -16.7% (active) |
| O=C1CCC(N2C(=O)c3ccc(NS(=O)(=O)c4ccccc4OC(F)(F)F)cc3C2=O)C(=O)N1 (stereo not given) | 107% | 44.7% | 46.1% | 6.09% (active) | 115% | -2.41% (active) | 69.3% | 78.7% | 47.6% | 20.5% |
| Cc1cc(C)n(C(=O)c2sc(=S)n(-c3ccccc3)c2N=Nc2c(N)n[nH]c2N)n1 | 104% | 102% | 101% | 103% | 108% | 114% | 93.2% | 102% | 111% | 109% |
| C=CCn1c(SCC(=O)Nc2ccc(C(=O)/C=C/c3cccc([N+](=O)[O-])c3)cc2)nnc1-c1c[nH]c2ccccc12 | 94.1% | 74.2% | 91.2% | 106% | 102% | 101% | 78.9% | 93.9% | 106% | 110% |
| COc1cccc(/C=C(/C)c2ccc3cccc(OC)c3[o+]2)c1O | 105% | 103% | 98.8% | 106% | 102% | 91% | 93.6% | 102% | 98.5% | 118% |
| Nc1ncc(-c2ccc3ncnc(Nc4cccc(Cl)c4F)c3c2)cn1 | 72.8% | 66.6% | 11% | 47.5% | 62.2% | 31.3% | 32.2% | 51.9% | 43.5% | 86.4% |
| Cc1ccc(NC(=O)c2ccc(CN3CCOCC3)c(C(F)(F)F)c2)cc1Oc1ccc(-c2[nH]nc3ncnc(N)c23)cc1 | 84.6% | 66% | 72% | 86.9% | 66.3% | 50.8% | 62.5% | 65.1% | 69.2% | 18.8% |
| COc1cc(C2N=C(NNc3ccccc3)NC(C)=C2C(C)=O)ccc1O (stereo not given) | 96.7% | 86.5% | 88.1% | 82% | 106% | 90.4% | 78.5% | 95.5% | 102% | 113% |
| NS(=O)(=O)c1ccc(-n2cc(CN3CCNCC3)nn2)cc1 | 106% | 101% | 113% | 102% | 108% | 113% | 98.4% | 110% | 99.4% | 116% |
| CC/C(=C/c1cc(OC)ccc1O)c1ccc2cc(OC)ccc2[o+]1 | 64.2% | 78% | 84.2% | 69.8% | 33.6% | 71% | 24.2% | 58.3% | 65.9% | 56.1% |
| COc1c(N2CC3CCCNC3C2)c(F)cc2c(=O)c(C(=O)N/N=C/c3c[nH]c4ccccc34)cn(C3CC3)c12 (stereo not given) | 102% | 107% | 105% | 109% | 107% | 79.6% | 107% | 102% | 95.1% | 107% |
| COc1c(N2CC3CCCNC3C2)c(F)cc2c(=O)c(C(=O)N/N=C/c3ccc(N(C)C)cc3)cn(C3CC3)c12 (stereo not given) | 69.1% | 98.5% | 93.6% | 91.9% | 78.3% | 69.5% | 73% | 88.7% | 37.7% | 104% |
| COc1cc(/C=C2\C(=O)Nc3cc(Cl)ccc32)ccc1OCc1ccc(F)cc1 | 101% | 91.2% | 98.2% | 95.9% | 99% | 89.2% | 92.9% | 110% | 108% | 110% |
| COc1cc2c(cc1OC)C(Sc1ccc(F)cc1)c1c(nc(N)c(C#N)c1N)O2 (stereo not given) | -83.1% (active) | -29.4% (active) | -74.8% (active) | 10.5% | -60.7% (active) | -29.4% (active) | -37.7% (active) | -30% (active) | -72.3% (active) | -45.3% (active) |
| O=S(=O)(NCCNc1nccc(-n2cnc3ccccc32)n1)c1ccc(Cl)cc1 | 101% | 91.1% | 95.3% | 95.4% | 103% | 90.2% | 92.1% | 103% | 99% | 104% |
| O=S(=O)(NCCCNc1nccc(-c2[nH]c(-c3ccccc3)nc2-c2ccc(Cl)c(O)c2)n1)c1cccc(F)c1 | 65.5% | 62.8% | 87.9% | 75.2% | 55.2% | 85.5% | 54.2% | 65.2% | 100% | 87.9% |
| C[C@H](CCC(=O)NCc1ccc(C(=O)Nc2ccccc2N)cc1)[C@H]1CC[C@H]2[C@@H]3[C@@H](O)C[C@@H]4C[C@H](O)CC[C@]4(C)[C@H]3CC[C@]12C | 66.7% | 57.1% | 79% | 58.3% | 60.8% | 69.1% | 37.8% | 90.3% | 71.4% | 65.2% |
| N/C(=N\C(N)=N\c1nc2ccccc2s1)c1ccc(C(F)(F)F)cc1 | 39% | 69.6% | 100% | 91% | 22.6% | 82.1% | 88.1% | 6.31% (active) | 93% | 119% |
| CCn1c(SCC(=O)Nc2cccc(C(=O)/C=C/c3cc(OC)c(OC)c(OC)c3)c2)nc2ccccc2c1=O | -17.1% (active) | 11.5% | 54.4% | 53.8% | 2.34% (active) | 34.6% | 38% | 41.1% | 30.2% | 102% |
| COc1cccc(O)c1/C=C(/C)c1ccc2c(OC)cccc2[o+]1 | 103% | 105% | 103% | 92.5% | 109% | 104% | 98.5% | 107% | 101% | 117% |
| COc1ccc2c(c1)c(CC(=O)[Se]CCC#N)c(C)n2C(=O)c1ccc(Cl)cc1 | 3.36% (active) | -53.6% (active) | -3.57% (active) | -48.1% (active) | 1.16% (active) | -67.8% (active) | -8.61% (active) | 2.64% (active) | -45.3% (active) | 88.4% |
| Nc1ccccc1NC(=O)c1ccc(NC(=O)C/C=C/c2cccnc2)cc1 | 41.6% | 46.6% | 47.6% | 36.5% | 46.8% | 11.3% | 7.23% (active) | 47.2% | 53.3% | 10.3% |
| CCOc1ccccc1NC1=C(Cl)C(=O)c2nc(C)ccc2C1=O | -67.8% (active) | 17.6% | 28.8% | 84.3% | 12.1% | -89.2% (active) | -43.5% (active) | 59.1% | -88.2% (active) | 99.2% |
